This passage reports inhibition results from PubChem BioAssay AID651719 (The Scripps Research Institute Molecular Screening Center, 2012).

The campaign covered roughly 360,000 compounds. About 1,600 (0.44%) were called active. The sample as a whole holds a higher share of actives than the screen did. Values without a mark were called inactive.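 The calls were made as follows: active = inhibition above the screen-wide average plus 3 SD (cut at about 13% in these data); inactive = the rest.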

For the assay, the target named is Galanin receptor type 3 (Homo sapiens) (UniProt O60755). As to the kind of experiment: blockers of human galanin receptor 3 – cell-based, fluorescence readout, primary screen (AID 651719).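 Also: forskolin and galanin both at EC90 stimulate the cells; cAMP rise reported by CNG channel membrane potential dye signal; 0% = forskolin plus galanin with DMSO and 100% = forskolin alone.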 Conditions: HEK293 GalR3-CNG cAMP membrane potential fluorescence; at 3 µM; active compounds read high; galR3 body fused to GalR1 C-terminus.
Galanin receptor type 3 (Homo sapiens), sequence (O60755 1-299 limits assumed): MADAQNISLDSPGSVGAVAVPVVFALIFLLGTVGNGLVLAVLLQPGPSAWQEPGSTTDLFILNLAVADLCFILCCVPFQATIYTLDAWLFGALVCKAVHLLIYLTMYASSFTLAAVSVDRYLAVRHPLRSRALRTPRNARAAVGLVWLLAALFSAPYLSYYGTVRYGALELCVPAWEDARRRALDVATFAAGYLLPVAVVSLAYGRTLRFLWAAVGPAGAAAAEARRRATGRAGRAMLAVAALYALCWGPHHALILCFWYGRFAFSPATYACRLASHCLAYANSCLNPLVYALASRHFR
`CC(=O)N1C[C@@H](CO)[C@@H](N(C)C(=O)C(C)(C)C)C[C@H]1c1ccccc1Br`: the inhibition is -3.56%.

Regarding `CC(C)OC(=O)CC(=O)CC(O)c1cccc([N+](=O)[O-])c1` (stereo not drawn), the inhibition is -6.46%.

Consider `COc1ccc(C2C(C#N)=C(N)Oc3n[nH]c(C)c32)cc1CN1CCN(c2ccc(F)cc2)CC1` (stereo not drawn), for which the inhibition is -5.67%.

`O=c1[nH]c(-c2ccccc2)cn1C1CCN(Cc2ccc(-c3nc4ccc(F)cc4nc3-c3ccccc3)cc2)CC1`: the inhibition is -7.59%.

Regarding `CCN(CC(=O)NCc1ccc(Cl)cc1)C(=O)c1c(C)noc1C`, the inhibition was -4.16%.

With `C[C@H]1CN([C@@H](C)CO)C(=O)CCCn2nncc2CO[C@@H]1CN(C)C(=O)Nc1ccc(N2CCN(C)CC2)cc1`, the inhibition is -5.34%.

As to `C=CC1=CCN(S(=O)(=O)C(C)(C)C)[C@@H]1CCO`, the inhibition was -6.58%.

Turning to `COc1cccc(-c2cc(CNC(=O)[C@@H](Cc3ccccc3)NC(=O)[C@H]3O[C@@H](n4cnc(C(N)=O)n4)[C@H](O)[C@@H]3O)no2)c1`, the inhibition is -7.28%.

Consider `CCCn1nc(C(=O)NNC(=O)CCOc2ccccc2OCC)c2ccccc2c1=O`, for which the inhibition was -2.63%.

On to `CSc1nc(N(C)NC(=O)c2cccc(C)c2)c2ccccc2n1`, for which the inhibition is 17.1% (active).

`COc1cc2c(cc1OC)C(Cc1cc(OC)c(OC)cc1[N+](=O)[O-])=NCC2`: the inhibition is -6.44%.

In the case of `O=C(Nc1ccccc1C(=O)N1CCOCC1)c1ccc(CSc2ccccc2)cc1`, the inhibition was -0.11%.

On to `Cc1c(C(=O)NCCCc2ccccc2)cccc1[N+](=O)[O-]`, for which the inhibition is -5.51%.

With `C[C@H](O)[C@@H]1C(=O)N2CCc3c([nH]c4c(-c5ccc6c(c5)OCO6)cccc34)[C@@H]2C[C@@H]1N(C)C(=O)c1ccco1`, the inhibition is -7.36%.

For `COc1ccc(Cl)cc1NC(=O)[C@@H]1CCCN1C(=O)c1cccs1`, the inhibition is -4.08%.

`c1ccc(Cc2ccc(OCCn3ccnc3)cc2)cc1`: the inhibition was 44.4% (active).

As for `CC(=O)N1c2ccc(S(=O)(=O)N3CCC(C(=O)N4CCN(c5ccccc5)CC4)CC3)cc2CC1C` (stereo not drawn), the inhibition is 0.42%.

In the case of `O=C(/C=C/c1c(Cl)cccc1Cl)NCc1ccccc1`, the inhibition was -6.6%.

Regarding `Nc1[nH]c(C(=O)c2ccccc2)c(-c2ccc(Cl)cc2Cl)c1C(=O)c1ccccc1`, the inhibition was -7.95%.

For `Cc1occc(=O)c1OCc1ccc(F)cc1`, the inhibition was 5.85%.

Regarding `O=C(N[C@H](Cc1ccccc1)C(=O)N1CCCN(Cc2cccs2)CC1)[C@H]1O[C@@H](n2ccc(=O)[nH]c2=O)[C@H](O)[C@@H]1O`, the inhibition is -5.35%.

On to `COc1ccc(C(=O)NC2CCCc3c2cnn3-c2cccc(C)c2C)c(OC)n1` (stereo not drawn), for which the inhibition was 4.34%.

Consider `O=C(C(=O)N1CCC(CNC(=O)c2cccnc2Cl)CC1)c1cccs1`, for which the inhibition was -2.12%.

Take `Cc1ccc(N)cc1CN1CCN(c2ncc(Cc3ccccc3)cn2)CC1`: the inhibition was 3.95%.

With `Cc1nc(NC(=O)C(C)(C)C)sc1[N+](=O)[O-]`, the inhibition was -6.84%.

For the compound `COc1ccc(OC)c(NC(=O)CSc2nc(-c3ccccc3)cc(=O)[nH]2)c1`, the inhibition is -1.18%.

As to `COC(=O)[C@]1(Cc2ccccc2)NC=C(C(=O)c2ccccc2)[C@@H]1c1cccc(OC)c1`, the inhibition is -6.78%.

On to `COC(=O)[C@]12C[C@H](CC(=O)NCc3ccc(C)o3)C(=O)N(CCC3=CCCCC3)C1=C[C@H](C(C)(C)C)O[C@@H]2C`, for which the inhibition is -7.34%.

Turning to `O=C(NCc1ccncc1)C(=O)NCc1ccco1`, the inhibition is -2.62%.

Take `Cc1ccc2nc(-c3ccc(CN4CCC(n5cc(-c6ccccc6)[nH]c5=O)CC4)cc3)c(-c3ccccc3)nc2c1`: the inhibition was -5.31%.

In the case of `CCCN1Cc2cccc(C(=O)NCc3ccccc3)c2C1=O`, the inhibition was -3.84%.

With `COc1ccc(-c2cc(C(F)(F)F)nc(S(C)(=O)=O)n2)cc1OC`, the inhibition was 20.7% (active).

`COc1cccc(CNC(=O)[C@H]2CCCN2C(=O)[C@H]2CCCN2C(=O)C2CCCCC2)c1`: the inhibition was -6.3%.

Turning to `COC(=O)C1=C(C)NC(=S)NC1c1ccc(OC)cc1` (stereo not drawn), the inhibition was -6.49%.

Regarding `NC(=O)c1ncn([C@@H]2O[C@H](C(=O)O)[C@@H](O)[C@H]2O)n1`, the inhibition is -7.36%.

Consider `Cn1c(N)c(C(=O)COC(=O)c2ccc3ccccc3c2)c(=O)n(C)c1=O`, for which the inhibition is -4.21%.

Consider `Brc1ccc(COCCc2cn(Cc3ccccc3)c3ccccc23)cc1`, for which the inhibition is 3.44%.

`CC(C)(CNC(=O)c1ccc(Cl)c(S(=O)(=O)N2CCc3ccccc3C2)c1)N1CCOCC1`: the inhibition was 98.3% (active).

`COC(=O)c1cccc([N+](=O)[O-])c1CS(=O)(=O)c1ccc(C)cc1`: the inhibition was 13.8% (active).

As for `CC(Nc1ccc([N+](=O)[O-])cc1[N+](=O)[O-])c1ccccc1` (stereo not drawn), the inhibition is -6.77%.

As for `O=C1COc2ccc(C(=O)COC(=O)c3ccccc3Cl)cc2N1`, the inhibition was -5.73%.

Consider `CCOC(=O)c1cc2n(c1C)-c1ccccc1C2=O`, for which the inhibition is 15.1% (active).

For the compound `O=C(O)Cn1cnc2c(NCc3ccccc3)ncnc21`, the inhibition is -5.71%.

Regarding `C[C@@H]1CN([C@H](C)CO)C(=O)CCCn2cc(nn2)CO[C@H]1CN(C)C(=O)Nc1ccc(N2CCCCC2)cc1`, the inhibition was -3.62%.

As to `COc1cc(Nc2nc3ccc(Cl)cc3n3cnnc23)cc(OC)c1OC`, the inhibition was -10.3%.

Consider `C#Cc1ccc(NC(=O)C2(C)CCN2C(=O)Cc2ccc(-c3ccccc3)cc2)cc1` (stereo not drawn), for which the inhibition was 44.5% (active).

On to `Cc1c(C=O)c2ccccc2n1CC(=O)O`, for which the inhibition was 12.7% (active).

For the compound `Cc1ccc(F)cc1NC(=O)Cc1nn(C)c(=O)c2ccccc12`, the inhibition is 41.5% (active).

For `COc1ccc(NC(=O)CSc2nc(N)c(-c3ccccc3)c(=O)[nH]2)cc1`, the inhibition was 1.59%.

`CCCCNC(=O)c1ccccc1NC(=O)C1=C(C)OCCS1`: the inhibition is 103% (active).

On to `CC(C)c1c(C(=O)N/N=C/c2ccccc2C(=O)O)nnn1-c1nonc1N`, for which the inhibition was -9.07%.

On to `CC(=O)c1ccc(NC(=O)C(C)N(C)CC(=O)Nc2ccccc2Cl)cc1` (stereo not drawn), for which the inhibition is -3.44%.

Regarding `COc1ccc(NS(=O)(=O)c2ccc(C(=O)Nc3c(C)n(C)n(-c4ccccc4)c3=O)cc2)cc1`, the inhibition was -0.08%.
